These results are taken from PubChem BioAssay (EPA / NIEHS).

Several values for one entry are separate records, joined by “and”; a condition that tells them apart may be missing. Identical values can stand only once. Results filed as inconclusive are left out. Activity calls are given as the source filed them. How the source made its calls: active means hit-call score of the fitted dose curve at least 0.9, where 1 is the maximum; inconclusive means response in the unintended direction; inactive means score below 0.9.

Cellular tumor antigen p53 (Homo sapiens), sequence (P04637 whole entry, looked up): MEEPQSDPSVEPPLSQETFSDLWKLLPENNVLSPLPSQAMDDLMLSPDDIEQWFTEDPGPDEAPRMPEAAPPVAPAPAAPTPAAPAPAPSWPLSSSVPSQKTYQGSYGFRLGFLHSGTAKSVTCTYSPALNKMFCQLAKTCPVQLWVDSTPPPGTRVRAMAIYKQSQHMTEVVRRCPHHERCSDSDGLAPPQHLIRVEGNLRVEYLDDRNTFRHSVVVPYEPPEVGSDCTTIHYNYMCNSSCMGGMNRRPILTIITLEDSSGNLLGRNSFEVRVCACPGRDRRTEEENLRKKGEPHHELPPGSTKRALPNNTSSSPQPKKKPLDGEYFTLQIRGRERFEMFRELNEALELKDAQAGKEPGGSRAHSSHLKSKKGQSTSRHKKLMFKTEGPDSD

The assay concerns the target Cellular tumor antigen p53 (Homo sapiens) (UniProt P04637). Description: TOX21_p53_BLA_p4_ratio: Tox21 HCT-116 p53 Agonism Beta-lactamase Assay, Ratio, Phase 4 (AID 2283601). A digest of the protocol:
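HCT-116 p53 beta-lactamase reporter cells (4000/well) preincubated 5 h, then compound (217-fold dilution of DMSO stock) for 16 h at 37C. CCF4-AM substrate added 2 h at room temperature; 460/530 nm emission ratio fitted upward versus DMSO.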
On to `CCOC(C)=O`, for which the outcome was inactive.
As to `CC=O`, the concentration at half-maximal activity (AC50) is 62.6 µM (active).
In the case of `COc1ccccc1NC(=O)c1cc2ccccc2cc1O`, the AC50 is 36.1 µM (active).
Take `CC(=O)CC(C)C`: the result was inactive.
The same measure, in the same setting: as for `NCCN`, the entry is “inactive”.
As to `CCCCCCCCCCCC[N+](C)(C)CCCCCCCCCCCC`, the AC50 was 32.3 µM (active).
Turning to `CCCCCCCCCCCCCCCCCC[N+](C)(C)Cc1ccccc1`, the AC50 is 69.6 µM (active).
Regarding `O=C(O)c1cccc(C(=O)O)n1`, the result was inactive.
For `CCCCCCCCCCCC(=O)NCCCN(C)C`, the AC50 is 59.8 µM (active).
As for `CC(C)(C)c1ccc(CCC=O)cc1`, the result was inactive.
Still for that read-out and setting: then `CCCCCCc1ccc(N)cc1`, with “inactive”.
Still for that read-out and setting: as for `C=CC(C)(CCC=C(C)C)OC(C)=O` (configuration not stated), the entry is “inactive”; as for `O=S(=O)(O)c1ccc2cc(O)ccc2c1`, “inactive”.
As to `NC(=NCCCCCCN=C(N)/N=C(\N)Nc1ccc(Cl)cc1)/N=C(\N)Nc1ccc(Cl)cc1`, the AC50 is 71.4 µM (active) [middle of 5 runs].
Take `CCOC(=O)CN[C@@H](C(=O)N1CC[C@H]1C(=O)NCc1ccc(/C(N)=N/O)cc1)C1CCCCC1`: the result was inactive.
The same measure, in the same setting: then `COC(=O)CC(C(C)=O)C(=O)OC` (configuration not stated), with “inactive”.
In the case of `O=C1OC(=O)c2cc(-c3ccc4c(c3)C(=O)OC4=O)ccc21`, the result was inactive.
As for `CCCCCCCCCCCCCC[n+]1ccccc1`, the AC50 is 21.6 µM (active).
For the compound `Cc1ccc(C)c(S(=O)(=O)O)c1`, the result was inactive.
With `O=C1c2ccccc2C(=O)c2c(O)c(O)cc(O)c21`, the AC50 is 50.1 µM (active).
For `CCCCCCCCC1CCC(=O)O1` (configuration not stated), the result was inactive.
Turning to `CCCCCCOC(=O)c1ccc(O)cc1`, the AC50 was 67.3 µM (active) and 80 µM (active).
As to `CCC(C)c1nccnc1OC` (configuration not stated), the outcome was inactive.
Same read-out and setting: then `O=C(NO)c1ccccc1`, with “inactive”.
Take `c1cnc2c(c1)ccc1cccnc12`: the result was inactive.
Still for that read-out and setting: as for `C[C@]12CC[C@@H]3c4ccc(O)cc4CC[C@H]3[C@@H]1CC[C@@H]2OC(=O)CCC1CCCC1`, the entry is “inactive”; as for `NS(=O)(=O)O`, “inactive”.
Turning to `OCC1CCC(CO)CC1` (configuration not stated), the result was inactive.
Same read-out and setting: then `CCCCCCCCCC=CCC1CC(=O)OC1=O` (configuration not stated), with “inactive”.
Regarding `O=C(c1cc(O)c(O)c(O)c1)c1ccc(O)c(O)c1O`, the AC50 was 79.2 µM (active) and 49.9 µM (active).
For the compound `CCC1CO1` (configuration not stated), the result was inactive.
Same read-out and setting: then `O=C(O)C(=O)O`, with “inactive”.
On the same count and under the same terms, then `CCC(=O)O`, with “inactive”.
`CCCCCCCCCCCCOC(=O)c1cc(O)c(O)c(O)c1`: the AC50 is 53 µM (active) and 36.9 µM (active).
For `Cc1cc(C(C)(C)C)c(O)c(C(C)(C)C)c1`, the result was inactive.
Regarding `Cc1cc(Cc2cc(C)cc(C(C)(C)C)c2O)c(O)c(C(C)(C)C)c1`, the AC50 is 24.2 µM (active) and 48.1 µM (active).
Take `Cc1ccc(C(=O)c2ccccc2)cc1`: the outcome was inactive.
